Laboratory results: PubChem BioAssay (NCI)
“And” between values parts separate entries of the source, which are not always exact repeats. Identical values can stand only once. About 83,000 compounds went through this panel and 20% of them were active in at least one assay; those are over-represented in the sample as a whole.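 Activity criterion: percent growth below 10, measured after cells in 96-well plates were exposed to a single compound concentration for 48 hours.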 The source made the active and inactive calls.

test system: MDA-MB-468 breast; test: NCI-60 one-dose screen, 48 h (100 = growth as untreated, 0 = no growth, -100 = all killed); conditions: 10 µM unless noted

**Q.** With N#CCc1ccccc1 as the compound, how does the growth read?
**A.** 101% (inactive)

**Q.** Which growth does the source give for CC1=C2[C@@H](CC1)[C@]1(C)O[C@@](C(C)C)(C[C@H]1O)[C@H]2OC(=O)C1CC1c1ccccc1 (some centres undefined) here?
**A.** 94.6% (inactive)

**Q.** For COc1cc2c(cc1OC)C13CCN4CC5=CCOC6CC(=O)N2C1C6C5CC43 (centres undefined), which growth is on record?
**A.** 116% (inactive) and 108% (inactive)

**Q.** Which growth does the source give for N#CC1(C#N)C(c2ccc(N(CCCl)CCCl)cc2)OC23CCCCC2C1(C#N)C(=N)O3 (centres undefined) here?
**A.** 56.5% (inactive)

**Q.** With CCCCCCCCCCCCCCCCCCn1cc[n+](C)c1 as the compound, how does the growth read?
**A.** -42.3% (active) and -20.4% (active)

**Q.** For CCC(O)(CN)c1ccccc1 (centres undefined), which growth is on record?
**A.** 101% (inactive)

**Q.** Which growth does the source give for COC(=O)[C@H](Cc1ccccc1)NNC(=O)c1csc([C@@H](C[C@H](C(C)C)N(C)C(=O)[C@@H](NC(=O)[C@H]2CCCCN2C)C2CC2)OC(C)=O)n1 here?
**A.** -11.2% (active)

**Q.** For Fc1ccc(C2=NN(c3ccccc3)C(c3sc(N(CCCl)CCCl)nc3Cl)C2)cc1 (centres undefined), which growth is on record?
**A.** 81.4% (inactive)

**Q.** How did the growth turn out when O=[P+](O)c1cccnc1 was run?
**A.** 99.1% (inactive)

**Q.** For O=C1C(Cl)=C(N2CCOCC2)C(=O)c2ccccc21, which growth is on record?
**A.** -81% (active)

**Q.** How did the growth turn out when CN1CCN(c2ccc(Cl)cc2)CC1 was run?
**A.** 71.1% (inactive)

**Q.** With O=C(O)c1ccccc1N(CCO)CCCl as the compound, how does the growth read?
**A.** 95.1% (inactive)

**Q.** With CC(=O)OC[C@]1(C)C=C2C(=O)[C@](C)(O)C3(CC3)C(C)=C2[C@H]1O as the compound, how does the growth read?
**A.** -71.7% (active)

**Q.** Oc1cc(Cl)ccc1Oc1ccc(Cl)cc1Cl was tested. Which growth did it give?
**A.** 7% (active)

**Q.** How did the growth turn out when CO[C@@H]([CH2][Hg][S]C#N)[C@@H]([CH2][Hg][S]C#N)OC was run?
**A.** 98.3% (inactive)

**Q.** Which growth does the source give for CCN(CCO)C(Cc1ccccc1)c1ccccc1 (centres undefined) here?
**A.** 96% (inactive)

**Q.** Cn1c(O)c(N=O)c(=O)n(C)c1=O was tested. Which growth did it give?
**A.** 112% (inactive) and 106% (inactive)

**Q.** Which growth does the source give for O=C(O)c1ccc(=O)[nH]c1 here?
**A.** 95.8% (inactive) and 102% (inactive)

**Q.** How did the growth turn out when COc1cc[c]([Hg][Cl])cc1 was run?
**A.** -62.8% (active)

**Q.** How did the growth turn out when O=C(O)C(F)F was run?
**A.** 91.4% (inactive)

**Q.** For CC(=O)OC1CCC2(C)C(CCC3C2CC(=O)C2(C)C3CC(Sc3ccc(N(CCCl)CCCl)cc3)C2C(C)=O)C1 (centres undefined), which growth is on record?
**A.** 86.6% (inactive)

**Q.** Which growth does the source give for CN(CCCCN(C)CCOS(C)(=O)=O)CCOS(C)(=O)=O here?
**A.** 76.9% (inactive)

**Q.** With COc1ccc(C2SCC(=O)Nc3c2c(C)nn3-c2nc3ccc(C)cc3s2)cc1O (centres undefined) as the compound, how does the growth read?
**A.** 23.4% (inactive)

**Q.** Which growth does the source give for CC[C@H](C)[C@@H]1OC(=O)C(C)(C)[C@H](O)[C@H](Cc2ccccc2)OC(=O)[C@H](C(C)C)OC(=O)[C@@H](NC(=O)c2cccc(NC=O)c2O)[C@@H](C)OC1=O here?
**A.** 9.86% (active)

**Q.** How did the growth turn out when CCOC(=O)N1CC1 was run?
**A.** 92.5% (inactive)

**Q.** How did the growth turn out when CC[C@]12C=CCN3CC[C@]4(C(=C(C(=O)OC)C1)Nc1cc(OC)c(OC(C)=O)cc14)[C@@H]32 was run?
**A.** 50.3% (inactive)

**Q.** Which growth does the source give for Nc1cc2nc3ccccc3nc2cc1N here?
**A.** -11.9% (active)

**Q.** With ClCc1ccc2ccccc2n1 as the compound, how does the growth read?
**A.** 84.1% (inactive)

**Q.** For Cc1cc[c-]cc1.Fc1c[c-]c(-c2ccccn2)c(F)c1.[Pt+2].c1ccc([PH+](c2ccccc2)c2ccccn2)cc1, which growth is on record?
**A.** 51% (inactive)
